Data on 15 molecules can be found in PubChem BioAssay (NCATS).

Test [1] deals with Peroxisome proliferator-activated receptor gamma (Homo sapiens) (UniProt P37231). The test can be described thus: qHTS assay for small molecule agonists of peroxisome proliferator-activated receptor gamma signaling (AID 588536; active = well fitted curve in the direction sought with a large enough effect in the signal ratio, with a control signal flat, not every such curve was filed as active; the % refers to the signal ratio). The gist of the method: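 Using GeneBLAzer HEK293 cells, response was quantified by CCF4 fluorescence and normalized between basal DMSO (0%) and rosiglitazone 2 uM (100%); curves yielded half-maximal stimulation concentration and efficacy.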
(In general: Quantitative high-throughput screening tests each substance at several concentrations.)

The nature of test [2]: qHTS assay for small molecule agonists of retinoid X receptor alpha signaling (AID 588544; calls by dose curve). The following applies: HEK293T RXRa-UAS-bla, beta-lactamase reporter, 18 h; 530 nm emission.
For test [3], the target named is Retinoic acid receptor RXR-alpha (Homo sapiens) (UniProt P19793). The test is described as above.
The target in test [4] is Thyroid hormone receptor beta (Homo sapiens) (UniProt P10828). In words: qHTS assay for small molecule agonists of thyroid hormone receptor beta signaling (AID 588545; calls by dose curve). The gist of the method: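 In this cell-based screen, titrated compounds act on HEK 293 cells held in medium with 2% charcoal/dextran FBS, NEAA and pyruvate for 18 hrs at 37 C. Responses are expressed relative to T3 (10 nM) as 100% and basal DMSO as 0%.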

Test [5] in a line: qHTS assay for small molecule antagonists of retinoid X receptor alpha signaling (AID 588546; active = well fitted inhibition curve with a large enough effect in the signal ratio, with a control signal flat, not every such curve was filed as active; the % refers to the signal ratio;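 note: cells stimulated with 9-cis-retinoic acid as agonist; % is set by controls: 0 for no effect and ±100 for the full control effect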). Particulars: HEK293T RXRa-UAS-bla, beta-lactamase ratio, antagonist mode; measured here: W530 green channel, cytotoxicity proxy. In a few lines: (§1)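 Beta-lactamase reporter inhibition, read as CCF4 fluorescence ratio (ex 405, em 460/530 nm) after 2 h at RT. HEK293T UAS-bla cells, 2500/well, were stimulated with 9-cis-RA at 500 or 100 nM final alongside test compound for 18 h at 37 C.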

Test [6] deals with Retinoic acid receptor RXR-alpha (Homo sapiens) (UniProt P19793). Described as above. The following applies: HEK293T RXRa-UAS-bla, beta-lactamase ratio, antagonist mode. In a few lines:
as §1

The target of test [7] is Thyroid hormone receptor beta (Homo sapiens) (UniProt P10828). The test can be described thus: qHTS assay for small molecule antagonists of thyroid hormone receptor beta signaling (AID 588547; active = well fitted inhibition curve with a large enough effect in the signal ratio, with a control signal flat, not every such curve was filed as active; the % refers to the signal ratio; note: potency is the fitted concentration of half-maximal effect;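 for activity change % (negative = inhibition): cells stimulated with 0.4 nM T3 agonist during compound exposure; series mostly up to about 77 µM; % is set by controls: 0 for no effect and ±100 for the full control effect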). The following applies: TR-UAS-bla HEK293, beta-lactamase ratio, antagonist mode, 18 h. In a few lines: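 TR-UAS-bla GripTite HEK293 cells in 2% charcoal/dextran FBS medium; compounds 0.59 nM to 92 uM with T3 at 0.4nM final, 18 h at 37 C. Beta-lactamase read by CCF4 fluorescence (460/530 nm); Hill fits gave IC50 and efficacy.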

Test [8] concerns the target Voltage-gated inwardly rectifying potassium channel KCNH2 (Homo sapiens) (UniProt Q12809). The test can be described thus: qHTS Assay for Small Molecule Inhibitors of the Human hERG Channel Activity (AID 588834).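 Note: lower thallium flux fluorescence means stronger hERG block; nearly all actives have a fitted effect of over 50% in size.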 Note: potency is the fitted concentration of half-maximal effect. In a few lines:
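Thallium serves as surrogate for K+ influx through BacMam-delivered hERG in U2OS cells. Compounds are added for about 10 minutes after dye loading; stimulation buffer then starts flux, monitored kinetically on FDSS.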

Test [9] deals with Luciferin 4-monooxygenase (Photinus pyralis) (UniProt P08659). In words: Biochemical firefly luciferase enzyme assay for NPC (AID 624030). Note: nearly all actives have a fitted effect of over 70% in size. Note: potency is the fitted concentration of half-maximal effect. The gist of the method: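 Purified P. pyralis luciferase at 10 nM in 50 mM Tris Acetate (final), luminescence read within 5 minutes of enzyme addition to compounds. Activity normalised to PTC124 versus DMSO; concentration-response curves classed by r2, magnitude and activity.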

A short description of test [10]: S16 Schwann cell viability assay (CellTiter-Glo assay) (AID 624031). Note: nearly all actives have a fitted effect of over 70% in size. Note: potency is the fitted concentration of half-maximal effect. The gist of the method: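 Native S16 Schwann cells (rat), serum-containing medium, overnight attachment then 24 h drug exposure at 37 °C/5% CO2. CellTiter-Glo ATP signal; normalized to cell-free and vehicle wells.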
(In general: In ATP-based viability assays light output follows the ATP content of the culture.)

Test [11] is described as follows: S16 Schwann cell PMP22 intronic element firefly luciferase assay (AID 624032). Note: nearly all actives have a fitted effect of over 30% in size. Note: potency is the fitted concentration of half-maximal effect. The gist of the method:
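Rat S16 Schwann cells stably carrying firefly luciferase driven by a PMP22 intronic element, in 10% FBS, treated 24 h at 37 C. ONE-Glo luminescence normalized to PTC124 control and DMSO (0%); curves classed by r2, magnitude and activity.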

The target of test [12] is Vitamin D3 receptor (Homo sapiens) (UniProt P11473). The test can be described thus: qHTS assay for small molecule antagonists of vitamin D receptor signaling (AID 588541; calls by dose curve;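 note: receptor activated by calcitriol during compound treatment; series mostly up to about 77 µM; % is set by controls: 0 for no effect and ±100 for the full control effect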). In a few lines:
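VDR-UAS-bla HEK293T cells in 2% charcoal-stripped FBS were stimulated with 1-alpha,25-dihydroxyvitamin D3 (3 nM final) plus compound for 16 h at 37 C. The beta-lactamase CCF4 readout was normalized to 50 nM agonist and DMSO, and Hill fits gave IC50.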

Test [13] has the same target. In words: qHTS assay for small molecule agonists of vitamin D receptor signaling (AID 588543; calls by dose curve). The gist of the method: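 VDR-UAS-bla HEK293T cells, 2000/well, 2% charcoal-stripped FBS; compound titration 16 h at 37 C; CCF4 beta-lactamase ratio read. Normalized to 50 nM 1-alpha,25-dihydroxyvitamin D3 (100%) and DMSO; Hill fit gives EC50, efficacy.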
For test [14], the target named is Peroxisome proliferator-activated receptor gamma (Homo sapiens) (UniProt P37231). The test can be described thus: qHTS assay for small molecule antagonists of peroxisome proliferator-activated receptor gamma signaling (AID 588537; active = well fitted inhibition curve with a large enough effect in the signal ratio, with a control signal flat, not every such curve was filed as active; the % refers to the signal ratio; note: potency is the fitted concentration of half-maximal effect). The gist of the method:
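Read-out: CCF4 fluorescence (ex 405, em 460/530 nm) after 2 h at RT. Cells were HEK293 carrying a UAS-bla reporter and treated 16 h at 37 C with compound plus rosiglitazone (50 nM final). Normalized to rosiglitazone and DMSO.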

Test [15] can be described thus: S16 Schwann cell PMP22 intronic element beta-lactamase assay (AID 624044; calls by dose curve;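 note: 0% = DMSO and -100% = potassium clavulanate positive control; nearly all actives have a fitted effect of over 15% in size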). In a few lines: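 Beta-lactamase reporter under a PMP22 intronic regulatory element in stable S16 rat Schwann cells; 24 h compound exposure. 460 nm blue signal normalized between DMSO (0%) and potassium clavulanate, with 535 nm FRET tracking viability; curves classed by r2 and response.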

Structures are written as SMILES. Several values for one entry are separate records, joined by “and”; a condition that tells them apart may be missing. Equal entries are not always repeated. Inconclusive results are not listed. Activity calls are given as the source filed them. Unless noted, calls come from the whole dose curve; as a rule, active = well fitted curve in the direction sought with a large enough effect; inconclusive = small, poorly fitted or top-dose-only effect, or another doubt; inactive = no such curve, though single readings can be large; an effect the other way counts as inactive or inconclusive.

Sequence of Peroxisome proliferator-activated receptor gamma (Homo sapiens) (P37231 whole entry, looked up): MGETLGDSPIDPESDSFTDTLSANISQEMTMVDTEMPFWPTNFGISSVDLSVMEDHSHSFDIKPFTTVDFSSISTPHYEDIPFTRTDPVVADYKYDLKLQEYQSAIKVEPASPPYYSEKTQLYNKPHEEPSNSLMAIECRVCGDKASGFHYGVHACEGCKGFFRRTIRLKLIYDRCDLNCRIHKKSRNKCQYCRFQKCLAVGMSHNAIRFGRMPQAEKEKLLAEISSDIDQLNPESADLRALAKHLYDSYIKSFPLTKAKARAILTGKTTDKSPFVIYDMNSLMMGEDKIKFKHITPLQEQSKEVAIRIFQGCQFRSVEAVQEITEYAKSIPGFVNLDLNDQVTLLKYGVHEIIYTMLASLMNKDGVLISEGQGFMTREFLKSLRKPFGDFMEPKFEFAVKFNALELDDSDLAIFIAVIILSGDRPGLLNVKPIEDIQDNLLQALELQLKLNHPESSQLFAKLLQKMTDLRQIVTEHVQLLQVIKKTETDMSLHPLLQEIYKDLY
Sequence of Luciferin 4-monooxygenase (Photinus pyralis) (P08659 whole entry, looked up): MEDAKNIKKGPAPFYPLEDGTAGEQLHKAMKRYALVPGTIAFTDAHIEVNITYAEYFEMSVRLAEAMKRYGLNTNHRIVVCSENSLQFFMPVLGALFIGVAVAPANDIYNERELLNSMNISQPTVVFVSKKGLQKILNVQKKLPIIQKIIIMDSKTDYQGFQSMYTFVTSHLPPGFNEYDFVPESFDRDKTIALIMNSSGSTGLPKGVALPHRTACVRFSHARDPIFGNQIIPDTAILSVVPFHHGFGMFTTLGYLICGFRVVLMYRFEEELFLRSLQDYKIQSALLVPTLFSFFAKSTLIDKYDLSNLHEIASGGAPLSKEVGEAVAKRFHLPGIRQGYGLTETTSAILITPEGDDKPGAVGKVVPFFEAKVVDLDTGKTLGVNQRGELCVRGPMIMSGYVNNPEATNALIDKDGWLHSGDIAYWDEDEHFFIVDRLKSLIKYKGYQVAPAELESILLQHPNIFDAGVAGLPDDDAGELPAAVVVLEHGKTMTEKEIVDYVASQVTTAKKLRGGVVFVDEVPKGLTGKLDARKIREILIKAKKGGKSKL
Sequence of Retinoic acid receptor RXR-alpha (Homo sapiens) (P19793 whole entry, looked up): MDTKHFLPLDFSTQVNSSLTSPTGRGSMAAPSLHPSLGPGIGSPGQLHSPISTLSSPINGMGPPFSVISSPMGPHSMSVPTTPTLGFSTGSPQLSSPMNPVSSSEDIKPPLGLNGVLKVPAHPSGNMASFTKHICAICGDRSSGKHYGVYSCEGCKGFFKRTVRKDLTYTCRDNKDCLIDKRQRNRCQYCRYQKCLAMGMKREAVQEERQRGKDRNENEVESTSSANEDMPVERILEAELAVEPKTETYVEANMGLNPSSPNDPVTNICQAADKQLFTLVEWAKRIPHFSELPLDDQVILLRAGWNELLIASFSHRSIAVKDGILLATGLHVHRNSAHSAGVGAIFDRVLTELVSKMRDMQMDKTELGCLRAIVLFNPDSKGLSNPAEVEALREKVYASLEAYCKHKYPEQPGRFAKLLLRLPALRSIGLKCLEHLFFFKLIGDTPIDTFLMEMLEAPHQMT
Sequence of Vitamin D3 receptor (Homo sapiens) (P11473 whole entry, looked up): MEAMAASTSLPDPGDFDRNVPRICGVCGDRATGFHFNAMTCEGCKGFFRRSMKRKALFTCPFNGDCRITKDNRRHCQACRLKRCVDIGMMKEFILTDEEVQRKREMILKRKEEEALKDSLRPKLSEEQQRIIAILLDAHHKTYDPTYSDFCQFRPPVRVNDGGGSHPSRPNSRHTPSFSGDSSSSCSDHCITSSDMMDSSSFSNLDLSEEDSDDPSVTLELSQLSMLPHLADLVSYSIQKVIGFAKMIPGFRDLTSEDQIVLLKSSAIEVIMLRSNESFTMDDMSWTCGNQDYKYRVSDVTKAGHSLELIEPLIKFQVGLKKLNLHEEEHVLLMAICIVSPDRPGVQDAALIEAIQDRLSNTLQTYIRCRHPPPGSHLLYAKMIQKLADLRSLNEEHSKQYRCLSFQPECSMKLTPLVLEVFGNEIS
Sequence of Thyroid hormone receptor beta (Homo sapiens) (P10828 whole entry, looked up): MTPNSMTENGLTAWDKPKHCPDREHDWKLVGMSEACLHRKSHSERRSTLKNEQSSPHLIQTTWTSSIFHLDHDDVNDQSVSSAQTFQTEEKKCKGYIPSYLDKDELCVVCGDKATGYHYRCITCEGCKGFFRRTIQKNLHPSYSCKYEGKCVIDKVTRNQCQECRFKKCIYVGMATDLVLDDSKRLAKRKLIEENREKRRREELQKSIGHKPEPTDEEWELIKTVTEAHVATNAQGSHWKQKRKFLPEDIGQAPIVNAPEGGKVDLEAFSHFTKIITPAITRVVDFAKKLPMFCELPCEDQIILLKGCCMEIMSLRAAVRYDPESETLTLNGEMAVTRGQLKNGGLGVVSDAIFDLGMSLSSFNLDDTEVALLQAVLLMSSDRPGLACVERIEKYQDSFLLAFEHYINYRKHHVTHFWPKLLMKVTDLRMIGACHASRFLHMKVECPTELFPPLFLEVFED
Sequence of Voltage-gated inwardly rectifying potassium channel KCNH2 (Homo sapiens) (Q12809 whole entry, looked up): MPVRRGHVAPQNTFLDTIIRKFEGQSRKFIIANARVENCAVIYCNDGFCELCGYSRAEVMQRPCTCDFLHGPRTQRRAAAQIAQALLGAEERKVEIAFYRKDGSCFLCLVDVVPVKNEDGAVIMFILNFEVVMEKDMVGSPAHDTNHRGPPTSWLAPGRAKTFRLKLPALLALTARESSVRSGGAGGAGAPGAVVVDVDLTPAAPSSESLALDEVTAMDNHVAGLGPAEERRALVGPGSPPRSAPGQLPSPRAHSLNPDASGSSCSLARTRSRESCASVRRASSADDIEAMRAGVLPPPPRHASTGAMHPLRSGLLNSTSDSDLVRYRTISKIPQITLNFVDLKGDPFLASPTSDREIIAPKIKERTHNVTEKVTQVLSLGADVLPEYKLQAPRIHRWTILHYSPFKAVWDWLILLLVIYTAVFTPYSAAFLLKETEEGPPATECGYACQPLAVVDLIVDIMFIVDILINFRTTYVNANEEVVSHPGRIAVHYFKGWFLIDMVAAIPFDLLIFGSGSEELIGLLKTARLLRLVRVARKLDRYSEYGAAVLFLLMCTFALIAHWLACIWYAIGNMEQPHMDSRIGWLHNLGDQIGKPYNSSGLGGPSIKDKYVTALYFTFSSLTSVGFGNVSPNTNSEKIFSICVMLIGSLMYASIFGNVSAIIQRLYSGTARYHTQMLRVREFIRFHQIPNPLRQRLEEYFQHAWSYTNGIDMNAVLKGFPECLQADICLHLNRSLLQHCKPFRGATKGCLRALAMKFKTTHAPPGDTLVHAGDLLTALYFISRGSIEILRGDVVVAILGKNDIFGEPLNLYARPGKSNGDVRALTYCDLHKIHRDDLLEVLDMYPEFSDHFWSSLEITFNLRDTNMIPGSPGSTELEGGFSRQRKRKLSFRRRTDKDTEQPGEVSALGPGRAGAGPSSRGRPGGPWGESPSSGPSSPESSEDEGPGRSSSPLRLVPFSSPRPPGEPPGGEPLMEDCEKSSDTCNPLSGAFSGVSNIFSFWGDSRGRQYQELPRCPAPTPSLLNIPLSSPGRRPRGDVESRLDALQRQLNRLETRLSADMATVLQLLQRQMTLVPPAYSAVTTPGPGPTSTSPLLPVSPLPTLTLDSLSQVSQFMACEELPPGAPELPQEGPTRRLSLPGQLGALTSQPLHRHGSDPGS

Take `O=C(O)c1cc(=O)[nH]c(=O)[nH]1`: the call in [1], in test [3] and in test [4] was inactive. Further, the max response was 0.884% in test [2], 2.15% in test [5] and 5.81% (inactive) in test [6]. In addition, the activity change % (negative = inhibition) in [7] was 1.95% (inactive). The Potency entry in test [8], in [9], in test [10] and in test [11] was “inactive” throughout.

On to `Cc1nnc(NS(=O)(=O)c2ccc(N)cc2)s1`, for which the result in test [1], in test [12], in [13], in test [3] and in test [4] was inactive. Moreover, the max response in test [2] is -10.5%; in test [5] it was -2.81%; in [6], -2.27% (inactive). Moreover, in [7], the activity change % (negative = inhibition) is -6.41% (inactive). Also, the Potency entry in [8], in test [9], in test [10] and in test [11] was “inactive” in each case.

Take `CCC(=O)O[C@]1(C(=O)SCF)[C@H](C)C[C@H]2[C@@H]3C[C@H](F)C4=CC(=O)C=C[C@]4(C)[C@@]3(F)[C@@H](O)C[C@@]21C`: the Potency result in [8] is “inactive”.

With `CC(C)(C)NC(=O)[C@H]1CC[C@H]2[C@@H]3CC[C@H]4NC(=O)C=C[C@]4(C)[C@H]3CC[C@]12C`, in test [8], the Potency result is “inactive”.

As for `C[C@@H]1CN(c2c(F)c(N)c3c(=O)c(C(=O)O)cn(C4CC4)c3c2F)C[C@H](C)N1`, the Potency entry in [8] was “inactive”.

Regarding `CO[C@@]12[C@H](COC(N)=O)C3=C(C(=O)C(C)=C(N)C3=O)N1C[C@@H]1N[C@@H]12`, in [8], the Potency entry was “inactive”.

Regarding `C[C@@H]1C[C@H]2[C@@H]3CCC4=CC(=O)C=C[C@]4(C)[C@@]3(Cl)[C@@H](O)C[C@]2(C)[C@@]1(OC(=O)c1ccco1)C(=O)CCl`, in [8], the Potency is 5.01 µM (active).

With `COc1ccc2cc3[n+](cc2c1OC)CCc1cc2c(cc1-3)OCO2`, the call in test [1], in test [12], in test [13] and in [4] was inactive. Moreover, the max response was 2.18% in test [5] and -28% (inactive) in test [6]. Moreover, the activity change % (negative = inhibition) in test [7] is -20.8% (inactive). The Potency result in test [8], in test [9] and in test [10] was “inactive” in each case.

As to `CC(=O)[C@H]1CC[C@H]2[C@@H]3CC=C4C[C@@H](O)CC[C@]4(C)[C@H]3CC[C@]12C`, the Potency result in test [8] is “inactive”.

For the molecule `CC(=O)Oc1ccccc1C(=O)Nc1ncc([N+](=O)[O-])s1`, the result in test [4] was inactive. The Potency entry in test [8] was “inactive”.

As to `CN(C)c1ccc(C(=C2C=CC(=[N+](C)C)C=C2)c2ccc(N(C)C)cc2)cc1`, the Potency was 44.7 µM (active) in test [14]; 28.2 µM (active) in [7]; 10 µM (active) and 12.6 µM (active) in test [8]; 12.8 µM (active) in test [9]; 9.07 µM (active) in test [10]; 9.07 µM (active) in test [11]. The molecule was called inactive in test [12], in test [13] and in [4].

As for `CC[C@H](C)C(=O)O[C@H]1C[C@@H](C)C=C2C=C[C@H](C)[C@H](CC[C@@H]3C[C@@H](O)CC(=O)O3)[C@H]21`, the result in test [1], in [12] and in test [13] was inactive. Further, the Potency result in test [9], in [10], in test [11] and in [15] was “inactive” throughout.

For `Cc1cc(NS(=O)(=O)c2ccc(N)cc2)no1`, the outcome in [1], in test [12], in [13], in test [3] and in test [4] was inactive. The max response in test [2] was 12.4%; in [5] it was -9.35%; in test [6] it was 6.61% (inactive). In [7], the activity change % (negative = inhibition) is -2.53% (inactive). For the same molecule, the Potency entry in [10] and in test [11] was “inactive” in each case.

For `CS(=O)(=O)c1ccc([C@@H](O)[C@@H](CO)NC(=O)C(Cl)Cl)cc1`, the Potency result in test [8] was “inactive”.

As to `CC(=O)CC(c1ccccc1)c1c(O)c2ccccc2oc1=O` (stereo not drawn), the molecule was called inactive in [13] and in test [3]. The max response in test [2] is 2.14%; in test [5], -2.55%; in test [6] it was 8.9% (inactive). In addition, the activity change % (negative = inhibition) in test [7] was 9.03% (inactive). For the same molecule, the Potency entry in [8] and in test [9] was “inactive” each time.
